Measured values published in PubChem BioAssay (Tox21).
Values without a mark were called inactive. Results filed as inconclusive are left out. Entries that show only a call come without a potency. The source made the active and inactive calls. Unless noted, calls come from the whole dose curve.

What was measured:
[1] = Nuclear factor erythroid 2-related factor 2/antioxidant responsive element (Nrf2/ARE) small molecule agonists: qHTS cell viability counter screen in human keratinocytes (AID 1919968; active = well fitted curve in the direction sought with a large enough effect in the repeat runs; an effect the other way counts as inactive or inconclusive; note: nearly all actives have a fitted effect of over 55% in size; note: potency is the fitted concentration of half-maximal effect)
Method in brief: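 Cytotoxicity was multiplexed with the Nrf2/ARE luciferase assay in the same wells. Stably transfected HaCaT keratinocytes were treated with test compounds for 23 h at 37 C. Cell viability was then measured by CellTiter-Fluor fluorescence.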

[2] = target: Gonadotropin-releasing hormone receptor (Homo sapiens) (UniProt P30968); assay: Human gonadotropin-releasing hormone receptor (GnRHR) small molecule agonists, calcium flux assay in GnRHR-HEK293 cells (AID 1920063); note: nearly all actives have a fitted effect of over 35% in size
Method in brief: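 Agonist activity was measured as intracellular calcium flux in HEK293 cells engineered to stably express human GnRHR. After dye loading for 1 hour at 37 C, compounds in DMSO were added and fluorescence was followed for 3 minutes.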

[3] = target: KiSS-1 receptor (Homo sapiens) (UniProt Q969F8); assay: Human kisspeptin (KISS1R) small molecule agonists, calcium flux assay in KISS1R-HEK293 cells (AID 1920064; active = well fitted curve in the direction sought with a large enough effect in the repeat runs; an effect the other way counts as inactive or inconclusive)
Method in brief: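 Agonist activity is monitored as intracellular calcium rise in engineered HEK293 cells carrying human KISS1R. Cells are dye-loaded for 1 h at 37 C before compound addition, and fluorescence is recorded for 3 min.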

[4] = G protein-coupled receptor (GPCR) small molecule agonists, calcium flux assay: HEK293 wild type cell line counter screen (AID 1920065)
Method in brief: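 Seed cells, incubate 18 h (37 C, 5% CO2); add calcium dye, 1 h at 37 C; pin-transfer compounds, ATP control or DMSO; read fluorescence 480/540 nm each second for 3 min.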

[5] = p53 small molecule agonists, cell-based qHTS assay with human liver microsomes (AID 1963577);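 note: p53 response element beta-lactamase reporter cells with liver microsomes plus NADPH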
Method in brief: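 p53RE-bla cells; 5 h settle, 37 C/5% CO2; cpd + HLM 0.5 mg/mL + NADPH 0.5 mg/mL (final); 16 h 37 C; LiveBLAzer 2 h RT dark; fluorescence readout.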

[6] = p53 small molecule agonists, cell-based qHTS assay with rat liver microsomes (AID 1963578)
Method in brief: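 Rat liver microsome activation: microsomes 0.5 mg/mL, NADPH 0.5 mg/mL final; p53RE-bla cells, 16 h 37 C; LiveBLAzer readout, 2 h RT dark.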

[7] = p53 small molecule agonists, cell-based qHTS assay with rat liver microsomes: qHTS cell viability counter screen (AID 1963580); note: nearly all actives have a fitted effect of over 45% in size
Method in brief: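 Rat liver microsome (0.5 mg/mL final) and NADPH (0.5 mg/mL final) co-incubation with compounds for 16 h at 37 C on HCT-116 p53RE-bla cells; cytotoxicity taken from intracellular ATP luminescence.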

[8] = p53 small molecule agonists, cell-based qHTS assay: qHTS cell viability counter screen (AID 1963581); note: nearly all actives have a fitted effect of over 45% in size; note: potency is the fitted concentration of half-maximal effect
Method in brief: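 Viability was counter-screened in parallel with the p53 agonist reporter by measuring intracellular ATP luminescence in the same HCT-116 p53RE-bla wells after 16 h compound treatment at 37 C.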

[9] = target: 5-hydroxytryptamine receptor 2A (Homo sapiens) (UniProt P28223); assay: 5-hydroxytryptamine receptor 2A (HTR2A) small molecule antagonists, cell-based qHTS assay (AID 1963586); note: nearly all actives have a fitted effect of over 45% in size; note: potency is the fitted concentration of half-maximal effect
Method in brief: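 CHO cells stably expressing human HTR2A were plated for 18 h at 37 C, then loaded with calcium dye for 1 h. Compounds were preincubated 5 min at room temperature before DOI (4 nM solution) was added. Kinetic fluorescence was read for 3 min.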

[10] = target: Muscarinic acetylcholine receptor M1 (Homo sapiens) (UniProt P11229); assay: Cholinergic receptor muscarinic 1 (CHRM1) small molecule antagonists, cell-based qHTS assay (AID 1963588); note: nearly all actives have a fitted effect of over 40% in size
Method in brief: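 Compounds were tested at 15 concentrations in three independent runs. Dye-loaded CHRM1-CHO cells were exposed 5 min at room temperature before stimulation by acetylcholine added at 50nM. Intracellular calcium was read kinetically on FDSS for 3 min.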

[11] = target: Muscarinic acetylcholine receptor M1 (Homo sapiens) (UniProt P11229); assay: Cholinergic receptor muscarinic 1 (CHRM1) small molecule agonists, cell-based qHTS assay (AID 1963589); note: nearly all actives have a fitted effect of over 35% in size
Method in brief: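 Cells were plated and incubated 18 h at 37 C/5% CO2, loaded with calcium dye for 1 h at 37 C, then treated with compounds in DMSO. Fluorescence was recorded kinetically at 1 sec intervals.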

[12] = target: Beta-2 adrenergic receptor (Homo sapiens) (UniProt P07550); assay: Adrenergic beta2 receptor (ADRB2) small molecule antagonists, cell-based qHTS assay (AID 1963592); note: nearly all actives have a fitted effect of over 50% in size; note: potency is the fitted concentration of half-maximal effect
Method in brief: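 Assay format: CHO-ADRB2 cells, 18-20hr seeding at 37C/5% CO2, then compound plus 1nM isoproterenol agonist mix for 0.5hr RT. Homogeneous time-resolved fluorescence cAMP detection after 1hr, expressed as 665/615 nm ratio.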

[13] = target: D(2) dopamine receptor (Homo sapiens) (UniProt P14416); assay: Dopamine D2 receptor (DRD2) small molecule antagonists, cell-based qHTS assay (AID 1963595; active = well fitted inhibition curve with a large enough effect in the signal ratio in the repeat runs, with a control signal flat; the % refers to the signal ratio; note: potency is the fitted concentration of half-maximal effect)
Method in brief: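 HEK293 cells stably expressing DRD2, preincubated with 0.1 mM Ro20-1724 and compounds 10 min, were stimulated with 200 nM NKH477 plus 12 nM quinpirole for 30 min at room temperature; cAMP measured by HTRF (665/620 nm).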

[14] = p53 small molecule agonists, cell-based qHTS assay with human liver microsomes: qHTS cell viability counter screen (AID 1963579); note: nearly all actives have a fitted effect of over 45% in size
Method in brief: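 Luminescent CellTiter-Glo read-out, 30 min at room temperature, gauged cytotoxicity in p53RE-bla cells exposed 16 h at 37 C to DMSO-dissolved compounds with metabolic activation by human liver microsomes and NADPH, each 0.5 mg/mL final.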

[15] = p53 small molecule agonists, cell-based qHTS assay (AID 1963582; active = well fitted activation curve with a large enough effect in the signal ratio in the repeat runs, not every such curve was filed as active; the % refers to the signal ratio)
Method in brief: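 Cells carrying a p53-responsive bla reporter are treated with test compounds for 16 h at 37 C; beta-lactamase activity is then detected with LiveBLAzer B/G FRET substrate after 2 h at room temperature.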

[16] = cAMP Responsive Elements (CRE) small molecule agonists, cell-based qHTS assay (AID 1963590)
Method in brief: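 Cells carrying a CRE-driven beta-lactamase reporter (HEK 293T) are seeded, incubated overnight (18 h), and treated with test compounds for 3 h at 37 C; reporter activity is then detected with a FRET substrate after 2 h at room temperature.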

[17] = cAMP Responsive Elements (CRE) small molecule antagonists, cell-based qHTS assay (AID 1963591; active = well fitted inhibition curve with a large enough effect in the signal ratio in the repeat runs, not every such curve was filed as active; the % refers to the signal ratio)
Method in brief: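 Cells (CRE-bla HEK 293T, DMEM with 10% dialyzed FBS and 25 mM HEPES) are seeded and incubated 18 h. Compounds are added with NKH477 agonist at 0.25 uM final for 3 h, then FRET substrate for 2 h.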

[18] = target: D(2) dopamine receptor (Homo sapiens) (UniProt P14416); assay: Dopamine D2 receptor (DRD2) small molecule agonists, cell-based qHTS assay (AID 1963594); note: nearly all actives have a fitted effect of over 35% in size
Method in brief: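 cAMP accumulation in DRD2-HEK293 cells measured by HTRF after 1 h detection; compounds added 10 min before NKH477 (200nM […]) forskolin-analogue stimulation, 30 min at room temperature, with Ro20-1724 present at 0.1 mM final.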

[19] = target: 5-hydroxytryptamine receptor 2A (Homo sapiens) (UniProt P28223); assay: 5-hydroxytryptamine receptor 2A (HTR2A) small molecule agonists, cell-based qHTS assay (AID 1963587); note: nearly all actives have a fitted effect of over 30% in size
Method in brief: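 Kinetic calcium-flux fluorescence (2 min, 1 sec intervals) after compound addition in agonist mode. HTR2A-CHO cells were cultured 18 h, then dye-loaded 1 h at 37 C.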

[20] = target: Beta-2 adrenergic receptor (Homo sapiens) (UniProt P07550); assay: Adrenergic beta2 receptor (ADRB2) small molecule agonists, cell-based qHTS assay (AID 1963593);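 note: CHO cells stably overexpressing human ADRB2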
Method in brief: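 CHO cells stably over-expressing ADRB2 were plated overnight at 37C, then dosed with compounds plus a stimulation mix containing 100uM IBMX and 25uM Ro-20-1724 for 0.5hr at room temperature. cAMP was measured by HTRF competition, 1hr.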

Gonadotropin-releasing hormone receptor (Homo sapiens), sequence (P30968 whole entry, looked up): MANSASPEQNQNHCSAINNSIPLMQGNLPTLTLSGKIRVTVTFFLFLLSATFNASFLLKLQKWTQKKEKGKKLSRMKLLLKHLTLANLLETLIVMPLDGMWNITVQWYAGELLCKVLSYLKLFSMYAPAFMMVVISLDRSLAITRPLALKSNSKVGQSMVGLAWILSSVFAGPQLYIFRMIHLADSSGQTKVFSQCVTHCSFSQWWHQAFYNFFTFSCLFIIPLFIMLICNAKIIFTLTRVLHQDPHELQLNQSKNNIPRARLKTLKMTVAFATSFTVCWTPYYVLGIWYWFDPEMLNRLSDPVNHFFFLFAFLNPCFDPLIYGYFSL
5-hydroxytryptamine receptor 2A (Homo sapiens), sequence (P28223 whole entry, looked up): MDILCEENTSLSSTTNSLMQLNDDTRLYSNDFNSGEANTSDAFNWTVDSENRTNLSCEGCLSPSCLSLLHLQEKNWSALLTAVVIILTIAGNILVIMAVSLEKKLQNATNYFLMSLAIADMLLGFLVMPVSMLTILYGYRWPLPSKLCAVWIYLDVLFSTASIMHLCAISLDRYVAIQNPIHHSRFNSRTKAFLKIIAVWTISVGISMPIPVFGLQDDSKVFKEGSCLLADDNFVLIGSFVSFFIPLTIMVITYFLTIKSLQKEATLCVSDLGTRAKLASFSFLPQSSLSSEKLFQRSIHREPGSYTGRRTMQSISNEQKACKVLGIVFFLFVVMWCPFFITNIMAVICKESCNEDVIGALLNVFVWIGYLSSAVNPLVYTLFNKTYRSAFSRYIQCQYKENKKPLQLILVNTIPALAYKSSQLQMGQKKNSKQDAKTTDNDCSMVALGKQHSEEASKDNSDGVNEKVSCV
D(2) dopamine receptor (Homo sapiens), sequence (P14416 whole entry, looked up): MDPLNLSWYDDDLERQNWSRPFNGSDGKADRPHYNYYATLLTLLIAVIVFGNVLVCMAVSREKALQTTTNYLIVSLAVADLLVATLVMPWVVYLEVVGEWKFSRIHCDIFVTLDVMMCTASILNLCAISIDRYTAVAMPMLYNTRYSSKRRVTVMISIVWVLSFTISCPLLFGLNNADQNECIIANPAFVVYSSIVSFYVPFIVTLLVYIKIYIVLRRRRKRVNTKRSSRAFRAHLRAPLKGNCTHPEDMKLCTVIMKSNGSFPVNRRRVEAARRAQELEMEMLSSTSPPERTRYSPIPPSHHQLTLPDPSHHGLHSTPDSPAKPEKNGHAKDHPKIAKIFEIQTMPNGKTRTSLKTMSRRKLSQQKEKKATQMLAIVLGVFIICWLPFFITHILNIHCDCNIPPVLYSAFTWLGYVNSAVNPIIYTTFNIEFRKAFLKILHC
Beta-2 adrenergic receptor (Homo sapiens), sequence (P07550 whole entry, looked up): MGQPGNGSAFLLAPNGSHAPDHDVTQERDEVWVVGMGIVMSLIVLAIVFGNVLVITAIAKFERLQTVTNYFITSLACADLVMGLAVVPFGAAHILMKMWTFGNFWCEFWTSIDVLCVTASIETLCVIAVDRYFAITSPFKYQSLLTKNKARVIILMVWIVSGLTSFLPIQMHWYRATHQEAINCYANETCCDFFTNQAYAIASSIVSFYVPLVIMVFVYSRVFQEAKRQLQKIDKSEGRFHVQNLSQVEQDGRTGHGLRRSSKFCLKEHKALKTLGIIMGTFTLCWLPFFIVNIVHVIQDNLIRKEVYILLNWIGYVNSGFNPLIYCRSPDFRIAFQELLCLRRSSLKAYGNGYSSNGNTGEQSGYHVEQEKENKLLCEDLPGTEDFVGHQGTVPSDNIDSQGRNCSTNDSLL
Muscarinic acetylcholine receptor M1 (Homo sapiens), sequence (P11229 whole entry, looked up): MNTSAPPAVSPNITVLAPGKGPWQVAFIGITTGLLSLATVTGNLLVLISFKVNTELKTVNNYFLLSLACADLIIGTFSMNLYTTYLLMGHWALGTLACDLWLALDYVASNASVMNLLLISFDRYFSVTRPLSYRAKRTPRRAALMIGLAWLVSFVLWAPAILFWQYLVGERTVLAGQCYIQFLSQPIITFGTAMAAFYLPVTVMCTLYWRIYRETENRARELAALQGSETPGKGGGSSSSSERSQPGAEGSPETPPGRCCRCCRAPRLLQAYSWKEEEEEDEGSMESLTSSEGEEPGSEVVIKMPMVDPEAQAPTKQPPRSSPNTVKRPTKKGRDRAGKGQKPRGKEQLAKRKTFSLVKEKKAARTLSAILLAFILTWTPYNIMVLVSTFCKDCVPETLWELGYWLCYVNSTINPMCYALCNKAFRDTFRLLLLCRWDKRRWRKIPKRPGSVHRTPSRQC
KiSS-1 receptor (Homo sapiens), sequence (Q969F8 whole entry, looked up): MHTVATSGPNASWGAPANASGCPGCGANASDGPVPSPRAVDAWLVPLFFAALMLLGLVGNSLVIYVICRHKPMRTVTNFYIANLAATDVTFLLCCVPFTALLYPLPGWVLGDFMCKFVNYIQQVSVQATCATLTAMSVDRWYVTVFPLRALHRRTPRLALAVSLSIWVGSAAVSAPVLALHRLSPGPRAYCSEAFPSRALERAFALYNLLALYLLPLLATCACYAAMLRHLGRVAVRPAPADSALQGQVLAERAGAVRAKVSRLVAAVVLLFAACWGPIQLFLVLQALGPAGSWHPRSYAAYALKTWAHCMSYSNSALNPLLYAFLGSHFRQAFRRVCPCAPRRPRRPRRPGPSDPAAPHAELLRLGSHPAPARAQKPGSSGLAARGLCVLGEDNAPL

Compound | Potency [1] | Potency [2] | Potency [3] | Potency [4] | Potency [5] | Potency [6] | Potency [7] | Potency [8] | Potency [9] | Potency [10] | Potency [11] | Potency [12] | Potency [13] | Potency [14] | Potency [15] | Potency [16] | Potency [17] | Potency [18] | Potency [19] | Potency [20]
CCC[CH2][Sn]([CH2]CCC)([CH2]CCC)[CH2]CCC | 12.2 µM (active) | inactive | inactive | inactive | inactive | inactive | inactive | 40.8 µM (active) | inactive | inactive | inactive | 48.6 µM (active) | 38.6 µM (active) |  |  |  |  |  |  | 
CC(N)=S | inactive | inactive | inactive | inactive | inactive | inactive |  | inactive |  |  |  | inactive | inactive | inactive | inactive | inactive | inactive | inactive |  | 
CN/C(=N\[N+](=O)[O-])NCC1CCOC1 (configuration not stated) | inactive | inactive | inactive | inactive | inactive | inactive | inactive |  | inactive | inactive | inactive | inactive | inactive | inactive | inactive | inactive |  | inactive | inactive | inactive
CC[C@H]1C[C@H]2[C@@H]3CCC4=CC(=O)CC[C@@H]4[C@H]3CC[C@]2(C)[C@H]1O | inactive | inactive | inactive | inactive | inactive | inactive | inactive | inactive |  | inactive |  |  | inactive |  |  |  |  | inactive |  | inactive
COP(=S)(OC)Oc1cc(Cl)c(I)cc1Cl | inactive | inactive | inactive | inactive |  |  | inactive | inactive | inactive | inactive | inactive | inactive | inactive | inactive |  | inactive | inactive | inactive | inactive | inactive
N#CC(O)c1ccccc1 (configuration not stated) | inactive | inactive | inactive | inactive |  |  | inactive | inactive | inactive | inactive | inactive | inactive | inactive | inactive |  | inactive | inactive |  | inactive | 
O=C1NC(=O)C(=O)C(=O)N1 | inactive | inactive | inactive | inactive |  |  | inactive | inactive | inactive | inactive | inactive | inactive | inactive | inactive |  | inactive | inactive | inactive | inactive | inactive
CCCCC/C=C\C/C=C\C/C=C\C/C=C\CCCC(=O)NCC(=O)O | inactive | inactive | inactive | inactive |  | inactive |  |  | 14.5 µM (active) | inactive | inactive |  | inactive | inactive |  |  |  |  |  | inactive
